Consider 39 molecules from PubChem BioAssay (EPA / NIEHS).

As usually defined, the AC50 is the midpoint of the concentration-response curve, whichever way the signal moves.

Molecules are shown by their SMILES. Where “and” joins values, the source holds several entries; their conditions need not be identical. Equal values may be shown once. A structure can be active in one record and inactive in another. Calls of active or inactive are those of the source. The calls were made as follows: active = hit-call score of the fitted dose curve at least 0.9, where 1 is the maximum; inactive = score below 0.9.

Read-out in the assay: Macrophage colony-stimulating factor (MCSF), CSF1 (gene 1435)
The assay can be described thus: BSK_hDFCGF_MCSF: BioMAP Diversity Plus: hDFCGF Assay for Macrophage colony-stimulating factor (MCSF) Biomarker Activity (AID 2283060). As to conditions: primary human foreskin fibroblasts; actives raise or lower the signal. As for the experimental part: BSK_hDFCGF is a cell-based, multiplexed-readout assay that uses foreskin fibroblast, a human skin primary cell, with measurements taken at 24 hours after chemical dosing in a 96-well plate.BSK_hDFCGF_MCSF is an assay component measured in the BSK_hDFCGF assay. It measures M-CSF antibody related to regulation of gene expression using ELISA technology.Data from the assay component BSK_hDFCGF_MCSF was analyzed into 1 assay endpoint. This assay endpoint, BSK_hDFCGF_MCSF, was analyzed with bidirectional fitting relative to DMSO as the negative control and baseline of activity. Using a type of binding reporter, gain or loss-of-signal activity can be used to understand changes in the signaling as they relate to the gene CSF1. Furthermore, this assay endpoint can be referred to as a primary readout, because this assay has produced multiple assay endpoints where this one serves a signaling function. To generalize the intended target to other relatable targets, this assay endpoint is annotated to the cytokine intended target family, where the subfamily is colony stimulating factor.
The levels of cell surface (or secreted, indicated by the prefix "s") biomarker endpoints were measured by ELISA. Overt cytotoxicity to cells in confluent adherent cultures (all systems other than the BT system) was assessed by measuring total protein levels using sulforhodamine B (SRB) staining in parallel cultures at the time of biomarker measurements, indicated as SRB endpoints. For proliferation assays for adherent cell types, individual cell types are cultured at sub-confluence and relative cell numbers quantified by SRB staining at time points optimized for each system (48 h: 3C and CASM3C systems; 72 h: BT and HDF3CGF systems; 96 h: SAg system). SRB was performed by staining cells with 0.1% SRB after fixation with 10% TCA and reading wells at 560 nm.Viability and proliferation of PBMC (T cells) was quantified by Alamar Blue reduction for the SAg and BT systems. For PBMC viability (referred to as PBMC Cytotoxicity within the assay endpoint names), cells were plated (75,000/well in a 96-well plate) and then chemical samples added for 1 h before addition of activators, SEB and TSST-1 (20 ng/mL final concentration each). Cells were incubated for 90 h. Then, Alamar Blue (20 uL/well) (Invitrogen, Cat DAL1100) was added for 6 h, and the plates were read with a fluorescence microplate reader at 546/580 nm (excitation/emission). For PBMC proliferation, cells were plated and activated as above but incubated for only 16 h prior to addition of Alamar Blue. Plates were read after 6 h.
On to `CCOC(=O)C(C#N)=C(c1ccccc1)c1ccccc1`, for which the result was inactive and the AC50 is 23.3 µM (active).

As for `COc1ccc(CCN2CCC(Nc3nc4ccccc4n3Cc3ccc(F)cc3)CC2)cc1`, the AC50 is 7.49 µM (active).

Regarding `O=C(Nc1ccc2c(O)c(N=Nc3ccc(N=Nc4ccc(S(=O)(=O)O)cc4)cc3)c(S(=O)(=O)O)cc2c1)c1ccccc1`, the AC50 is 30.8 µM (active) and 29.3 µM (active).

For the molecule `c1ccc(CCc2ccccc2)cc1`, the AC50 is 30.5 µM (active).

For `CS(=O)(=O)OCCCCOS(C)(=O)=O`, the result was inactive.

In the case of `C=C(C)C(=O)OCC(CC)(COC(=O)C(=C)C)COC(=O)C(=C)C`, the AC50 is 23.4 µM (active).

Take `O=C1OC2(c3ccccc31)c1ccc(O)c(Br)c1Oc1c2ccc(O)c1Br`: the AC50 was 20 µM (active).

Take `CCC(C)c1cc([N+](=O)[O-])cc([N+](=O)[O-])c1OC(=O)OC(C)C` (stereo not given): the AC50 is 6.2 µM (active).

On to `CC(C=O)Cc1ccc(C(C)(C)C)cc1` (stereo not given), for which the AC50 is 29.5 µM (active).

Regarding `CCCCCC(C=O)=Cc1ccccc1`, the result was inactive.

With `c1ccc(Oc2ccccc2)cc1`, the result was inactive.

Regarding `Oc1c(Cl)cc(Cl)c(Cl)c1Cc1c(O)c(Cl)cc(Cl)c1Cl`, the AC50 is 1.58 µM (active).

Turning to `CN(c1nccc(=O)[nH]1)C1CCN(c2nc3ccccc3n2Cc2ccc(F)cc2)CC1`, the outcome was inactive.

Turning to `CCCCN(CCCC)C(=O)N(CCCC)CCCC`, the AC50 is 9.49 µM (active).

On to `CCCCCCCCCCCCCCCC(=O)OC/C=C(C)/C=C/C=C(C)/C=C/C1=C(C)CCCC1(C)C`, for which the AC50 is 24.7 µM (active).

For the molecule `O=C1c2ccccc2C(=O)c2c(O)ccc(O)c21`, the AC50 is 1.38 µM (active).

Turning to `CC(C)(C)CC(C)(C)c1ccc(OCCOCC[N+](C)(C)Cc2ccccc2)cc1`, the AC50 is 6.64 µM (active).

Regarding `CCN(CC)C(=O)N(CC)CC`, the result was inactive.

For `C[C@@H]1CCN(C(=O)[C@H](CCCN=C(N)N)NS(=O)(=O)c2cccc3c2NC[C@H](C)C3)[C@@H](C(=O)O)C1`, the outcome was inactive.

Take `CC(CN=Cc1ccccc1O)N=Cc1ccccc1O` (stereo not given): the result was inactive.

As for `CC(=O)Nc1ccc(C(=O)CCl)cc1`, the AC50 is 8.76 µM (active).

Consider `C1=CC2C3C=CC(C3)C2C1` (stereo not given), for which the result was inactive.

Turning to `CC(=O)C1(C)CC2=C(CCCC2(C)C)CC1C` (stereo not given), the concentration at half-maximal activity (AC50) is 10.9 µM (active).

Regarding `CCCCCCC(CO)CCCC` (stereo not given), the AC50 is 33.8 µM (active) and 30.2 µM (active).

Consider `C=C(C)C(=O)OCCOCCOCCOCCOC(=O)C(=C)C`, for which the outcome was inactive.

`O=CN1CCOCC1`: the outcome was inactive.

Regarding `COc1ccc(OC)c(N=Nc2c(O)ccc3ccccc23)c1`, the AC50 is 5.74 µM (active).

Take `CN(C)C(=S)SC(=S)N(C)C`: the AC50 is 31.4 µM (active).

With `CC=Cc1ccc(OCC)c(O)c1`, the outcome was inactive.

As to `C=C(C)[C@H]1CC=C(C)C(=O)C1`, the result was inactive.

As to `CCCCOC(=O)CCCCCCCC(=O)OCCCC`, the outcome was inactive.

Take `COc1cc(Cl)c(OC)cc1N`: the result was inactive.

As for `C=CC(C)(O)CCC=C(C)C` (stereo not given), the result was inactive.

As for `c1ccc2cc(Nc3ccc(Nc4ccc5ccccc5c4)cc3)ccc2c1`, the outcome was inactive.

In the case of `IC(I)I`, the result was inactive.

For `CC(C)(N=C=O)c1cccc(C(C)(C)N=C=O)c1`, the result was inactive.

On to `Clc1cc(Cl)c(-c2c(Cl)c(Cl)cc(Cl)c2Cl)cc1Cl`, for which the AC50 was 8.48 µM (active).

Turning to `CSCCC=O`, the result was inactive.

On to `C=C(C)C(=O)OCCOCCOCCOC(=O)C(=C)C`, for which the AC50 is 0.0819 µM (active).
